Source: PubChem
Rows were chosen to be rich in hits. Some 1.6% of all compounds tested hit in one or more screens of this group.
PABP FP inh: blocks human PABP binding to poly(A) RNA | P11940 | fluorescence polarization | inhibition, % at 35 µM | actives 1% (n = 290,000) | AID 2014;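 further: calls also rest on retests at 20 µM and on dose response follow-up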
MLLE-PAM2 inh: blocks PAM2 peptide binding to the PABP1 MLLE domain; P11940; GST-MLLE / FITC-PAM2 fluorescence polarization; inhibition, % at 20 µM; actives 0.36% (n = 360,000); AID 588489; in the data active means inhibition above about 35%, passing the limit was not always enough;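 further: plate controls were DMSO wells with GST-MLLE for no effect and wells lacking GST-MLLE protein for full effect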
PERK inhibitor: inhibitors of human PERK kinase | Q9NZJ5 | CHO PERK-DD fusion, SEAP luminescence translation reporter | inhibition, % at 5.6 µM | actives 0.17% (n = 220,000) | AID 1416;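 active means inhibition above the mean inhibition of all tested compounds plus 3 SD, set separately per screening campaign, cut at about 2.9% in these data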;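 further: PERK kinase domain activated by AP20187 dimerizer at 100 nM; 0% = DMSO with dimerizer and 100% = rapamycin at 8.4 µM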
eIF4H inh: inhibitors of RNA binding by human eIF4H. Q15056. eIF4H fluorescence polarization binding assay. inhibition, % at 35 µM. actives 0.94% (n = 290,000). AID 2012;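 further: calls also rest on retests at 20 µM and on dose response follow-up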
eIF4E 4G PPI: inhibitors of eIF4E and eIF4G interaction in translation initiation | actives 0.37% (n = 220,000) | AID 782 | inhibition, % at 21.7 µM | TR-FRET eIF4E-eIF4GI(517-606) binding, 2 h;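 active means inhibition above about 30%, limit read from the data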;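 further: 0% = full FRET control wells and 100% = background wells lacking eIF4GI fragment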
The depositor's hits bear a star; ? = inconclusive; . = no result shown; + = active, no number. Unless noted, how the calls were made is not given here.

SMILES	PABP FP inh	MLLE-PAM2 inh	PERK inhibitor	eIF4H inh	eIF4E 4G PPI
Cc1ccc(S(=O)(=O)N2CCOCC2)cc1NC(=O)CSc1nnnn1C1CC1	.	-35	.	.	.
COCc1cc(=O)n2[nH]c(N)nc2n1	14	0	2	6	-12
O=C1CC(SCCc2nc3ccccc3[nH]2)C(=O)N1c1ccc(F)cc1 (stereo not drawn)	8	36	0	1	2
COc1cc2c(cc1OC)C(c1ccccc1O)N(C1CC(=O)N(c3ccccc3)C1=O)CC2 (stereo not drawn)	4	40*	0	1	-3
Cc1ccc(Nc2nc3ccccc3nc2-n2nc(C)cc2C)cc1	-15	-1	0	0	52*
CCOC(=O)C(C#N)=CN1CCNc2ccccc21	.	2	.	.	.
COc1ccc2c(c1)c1nc3ccccc3nc1n2CC(=O)OC(C)C	121*	70	0	127	-22
C=CCCCCCCCCc1nc(SCC(=O)O)n[nH]1	-11	-13	3.0*	-2	3
Cc1nc(Oc2ccccc2)c2ccsc2n1	+	7	1	75*	-2
COc1ccc(C(=S)N2CCOCC2)cc1OC(=O)c1ccc(C)cc1	2	-7	.	-3	.
CCOC(=O)c1c(-c2ccc(C)o2)csc1NC(=O)CN1CCCCC1	2	2	0	-11	3
Clc1cccc(C2Nc3cccc4cccc(c34)N2)c1	40*	9	.	53*	.
Cc1ccc(-n2ccnc(SCC(=O)NC3CCCCC3)c2=O)cc1F	.	41*	.	.	.
Cc1ccc(SC(=O)c2c(C)noc2-c2cc(C)on2)cc1	3	41*	0	-6	1
S=C(NC1CCCCC1)N1CCn2cccc2C1c1cccnc1 (stereo not drawn)	8	-121	0	15	-3
CCN1C(=O)[C@H]2[C@@H](c3ccc(SC4CCCCC4)cc3)N3CCCC[C@@]3(C(=O)OC)[C@H]2C1=O	.	4	.	.	.
O=C(NNC(=O)c1cccc2ccccc12)c1cccc(Cl)c1	.	-2	.	.	.
O=C(c1coc(=O)c(Br)c1)N1CCCc2ccccc21	98*	-18	2	67*	.
Cc1ccccc1S(=O)(=O)N1CCN(c2ccc3c(c2)C2CC3CCN2C(=O)OCc2ccccc2)CC1 (stereo not drawn)	.	5	.	.	.
COc1ccc(-c2c[n+]3c(n2-c2ccccc2)CCCCC3)cc1	54*	0	1	?	-3
CCO/C(C)=N/Oc1cc(OC)cc(OC)c1	.	9	.	.	.
c1cnc2nc(-c3ccc4c(c3)OCO4)cn2c1	5	9	-1	-14	6
CC1CCCCC12NC(=O)N(CC(=O)Nc1nccs1)C2=O (stereo not drawn)	.	-2	.	.	.
Cc1cccc(NC(=O)COC(=O)CN2C(=O)C3CCCCC3C2=O)c1C (stereo not drawn)	.	2	.	.	.
C=CCN=c1scc(-c2ccco2)n1/N=C/c1ccc(O)c(O)c1O	42*	11	1	92*	6
SMILES	PABP FP inh	MLLE-PAM2 inh	PERK inhibitor	eIF4H inh	eIF4E 4G PPI
O=CNc1ccc2c3c(cccc13)-c1ccccc1-2	.	47*	.	.	.
CN1CCN(C2=C(Cl)C(=O)N(Cc3ccccc3)C2=O)CC1	90*	0	-1	89*	7
CCOC(=O)Cc1cc(=O)[nH]n(-c2ccccc2)c1=O	.	-19	.	.	.
CCc1ccccc1OCC(=O)N(CC)CC(=O)NCc1ccc(F)cc1	120*	-2	1	+	5
CCn1c(SCC(=O)Nc2nc(-c3ccc(C)cc3)cs2)nnc1-c1ccccc1	2	-2	0	7	-5
Cc1nc(NC(=S)NC(=O)c2ccccc2)sc1C(=O)N(C)C	10	42*	0	-10	-1
Cc1nc2ccc(NC(=O)C3COc4ccccc4O3)cc2s1 (stereo not drawn)	.	-102	0	.	0
O=S1(=O)CC(O)C(Nc2ccc(Cl)cc2)C1 (stereo not drawn)	-2	7	1	-3	4
CC(=O)C12OC(C)(C)OC1CC1C3CCC4=CC(=O)C=CC4(C)C3(F)C(O)CC12C (stereo not drawn)	.	-7	.	.	.
CC(=O)Nc1cc(-c2cccc(F)c2)cn2c(-c3ccccc3)cnc12	.	-15	.	.	.
CC(=O)[C@@H]1[C@@H]2C(=O)N(Cc3ccccc3)C(=O)[C@@H]2C2c3ccccc3C=CN21 (stereo partly drawn)	112*	53	-1	96*	-8
CCN(c1c(C)n(C)n(-c2ccccc2)c1=O)S(C)(=O)=O	1	52*	1	7	-13
C=CCn1c(O)c(N=NC(=S)Nc2ccccc2F)c2ccccc21	-4	39*	0	5	-1
O=C(NC1CC1)C1=C[C@@H](C2CC2)C[C@@H](OCc2ccc(CO)cc2)O1	-5	-6	.	-8	34*
COc1ccc(S(=O)(=O)N2CCCCC2)cc1NC(=O)C1CC1C (stereo not drawn)	.	0	.	.	.
CN(CC1CCOCC1)C(=O)CC1C(=O)NCCN1Cc1ccc(Cl)c(F)c1 (stereo not drawn)	3	11	0	20	0
O=c1cc(/C=C/c2cccs2)[nH]c2ccccc12	0	11	0	-6	1
COc1ccc2nc(N3CCCC3)c(C#N)cc2c1	?	31	1	?	15
CSCCC1C(C#N)=C(N)Oc2n[nH]c(-c3cccs3)c21 (stereo not drawn)	9	10	3.1*	5	0
CCC(C)[C@@H](C(=O)NCC1CCC(C(=O)O)CC1)n1nnc2ccccc2c1=O (stereo partly drawn)	9	-13	2.9*	-8	7
C=CCN1C=C2C(=O)C(C)(OC(=O)CC)C(=O)C=C2C=C1CCCC (stereo not drawn)	42*	23	.	83	97*
